CYP2C9 inh – blocks human cytochrome P450 2C9 | CYP2C9 Supersomes, luciferin-H conversion, luminescence | inhibition, % at 5 µM | hit rate 20% among 96,000 | AID 777;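 active = blocking of liver enzyme CYP2C9 beyond about 50% at 5 µM, limit read from the data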
CYP2C19 inhib – inhibitors of human CYP2C19; P33261; CYP2C19 Supersomes, luciferin-H EGE luminescence, 30 min; inhibition, % at 5 µM; hit rate 21% among 96,000; AID 778;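 active = CYP2C19 inhibition above a set limit at 5 µM in the primary screen, cut at about 50% in these data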;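 note: plate controls were negative control wells for no effect and 2.5 mM tranylcypromine positive control for full effect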
Target sequence (P33261 whole entry, looked up): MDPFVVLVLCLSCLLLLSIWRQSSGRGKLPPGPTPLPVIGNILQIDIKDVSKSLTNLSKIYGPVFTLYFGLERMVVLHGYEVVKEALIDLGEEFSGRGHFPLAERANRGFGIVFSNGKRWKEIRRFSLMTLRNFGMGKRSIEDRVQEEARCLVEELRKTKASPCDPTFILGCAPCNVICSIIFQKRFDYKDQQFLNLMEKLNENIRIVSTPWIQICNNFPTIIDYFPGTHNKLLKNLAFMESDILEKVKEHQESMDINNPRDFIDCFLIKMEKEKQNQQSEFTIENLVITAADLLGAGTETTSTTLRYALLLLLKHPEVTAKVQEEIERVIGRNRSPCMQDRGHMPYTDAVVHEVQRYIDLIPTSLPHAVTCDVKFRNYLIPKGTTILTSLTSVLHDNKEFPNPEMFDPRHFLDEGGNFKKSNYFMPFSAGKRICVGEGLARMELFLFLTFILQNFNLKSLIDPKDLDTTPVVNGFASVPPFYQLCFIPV
Cav3 T inh – human Cav3.2 channel inhibition, primary screen; Cav3.2-expressing cells, Fluo-4 calcium fluorescence FDSS; hits give low values; B-score at 10 µM; hit rate 4% among 100,000; AID 449739;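 active = single-dose well whose peak fluorescence ratio is a statistical outlier from its plate by either plate-standardised score or position-corrected B-score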
Pyk2 oligo antag – blocks oligomerization of human Pyk2 in cells; Q14289; z-score (the deposit names both 25 µM and 10 µM); hit rate 0.83% among 99,000; AID 1347419; Q293 cells, Pyk2 FERM NanoBiT luminescence; hits give low values;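 active = Z-score of -3 or lower, scaled per plate to the spread of control and sample wells; inactive = z-score above -3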;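 note: negative z-score means lost luminescence so less FERM oligomerization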
CYP2C9 activ – CYP2C9 (human) activation; P11712; recombinant CYP2C9, luciferin-H conversion, luminescence; hits give high values; factor 1 = untreated enzyme, 0 = blocked; activation factor at 5 µM; hit rate 1.4% among 96,000;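 active = activation factor of 2 or more for CYP2C9 at a 5 µM dose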;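 note: 0 = sulfaphenazole-blocked wells and 1 = vehicle-only wells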
CYP2C19 activ – activators of human cytochrome P450 2C19; recombinant CYP2C19, luciferin-H EGE luminescence; hits give high values; 0 = fully inhibited enzyme, 1 = untreated enzyme; activation factor at 5 µM; 96,000 tested, under 10 active; AID 1025;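 active = activation factor of at least 2 at 5 µM in the primary screen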;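 note: 0 = wells with 2.5 mM tranylcypromine and 1 = vehicle-only wells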
* marks the source's active call; other numbers are inactive results; nt = not tested or not shown. This is a sample that favours compounds with a hit; in the whole collection about 27% have one here.

SMILES	CYP2C9 inh	CYP2C19 inhib	Cav3 T inh	Pyk2 oligo antag	CYP2C9 activ	CYP2C19 activ
CCC(Sc1nc(N)cc(N)n1)C(=O)O (configuration not stated)	-7.2	-9.3	0.903	0.19	1.1	1.1
CCc1cc2c(N3CCCCC3)ncnc2s1	65.4*	87.2*	0.299	-0.65	0.3	0.1
CCC(C)(C)NC(=O)Cc1ccc(C)cc1	5.7	44.0	0.0182	0.03	0.9	0.6
Fc1cccc(CSc2nc3ccncc3[nH]2)c1	nt	nt	0.558	nt	nt	nt
Cc1ccc(C(=O)NNc2nc3ccccc3nc2C(F)(F)F)cc1	2.1	28.5	-0.41	-0.7	1	0.7
CCCNC(=O)C1CN(S(=O)(=O)c2ccccc2)CCN1S(=O)(=O)c1ccccc1 (configuration not stated)	0.6	8.4	1.24	0.03	1	0.9
C=CCOc1ccc(CNc2nn[nH]n2)cc1	16.3	46.6	0.845	1.8	0.8	0.5
CN(C)CCNC(=O)c1onc(CSc2ccc(F)cc2)c1C(=O)NCCN(C)C	nt	nt	-0.019	nt	nt	nt
CCN(CC)S(=O)(=O)c1ccc(C(=O)NCc2cccs2)cc1	53.2*	-8.2	1.65	-0.85	0.5	1.1
O=C(CCSCCc1ccccn1)Nc1ccc(Br)cn1	33.9	27.1	0.0847	0.06	0.7	0.7
COC(=O)CNC(=O)CCCCC(=O)NCC(=O)OC	-13.6	-13.6	0.631	0.99	1.1	1.1
CCOC(=O)c1c(N)sc(C(=O)Nc2ccc3c(c2)OCO3)c1C	84.4*	97.6*	-0.665	0.04	0.2	0
Cc1cc(Oc2ccccc2F)nc(NCc2ccccc2)n1	-2.9	4.7	-2.56	-1.54	1	1
O=S(=O)(NCc1cccnc1)c1ccc(Cl)c(Cl)c1Cl	-20.6	87.8*	0.27	1.21	1.2	0.1
CCc1ccc(OC)c(S(=O)(=O)Nc2ccccc2C)c1	73.3*	33.9	-1.25	-0.15	0.3	0.7
CCN1CCN(C(=O)c2cc(-c3cccnc3)nc3ccc(Br)cc23)CC1	15.3	1.4	1.17	-0.05	0.8	1
CNC(=O)CC(C(=O)O)c1ccc(OC(C)C)cc1 (configuration not stated)	15.9	3.9	0.149	1.87	0.8	1
CCOCCCNS(=O)(=O)c1ccc(-n2cnnn2)c(OC)c1	-34.0	88.6*	1.26	0.44	1.3	0.1
CC(Sc1ccc(Cl)cc1)C(=O)Nc1ccc2c(c1)OCO2 (configuration not stated)	nt	nt	-5.77*	0.5	nt	nt
COc1ccc(CCNC(=O)CSc2nnc(-c3ccccc3)o2)cc1OC	45.7	80.7*	-0.29	0.64	0.5	0.2
CN(C)c1ccc(C2N(C(=O)N3CCOCC3)CCN2S(=O)(=O)c2ccccc2)cc1 (configuration not stated)	5.2	9.7	-1.28	-0.22	0.9	0.9
Cc1ccc(N(C(C)C(=O)O)S(=O)(=O)c2c(C)n[nH]c2C)cc1 (configuration not stated)	20.3	11.1	-0.17	0.04	0.8	0.9
CCN(CC)CC#CCC(C)(c1ccccc1)c1ccccc1	71.6*	93.6*	-1.38	-0.75	0.3	0.1
Cc1ccc(CN2C(=O)CCC2C(=O)NC(C)C)cc1 (configuration not stated)	-6.9	-0.1	0.359	-0.26	1.1	1
C=CCSC1=C(C#N)C(c2ccccc2OCC)C(C#N)C(=O)N1 (configuration not stated)	53.7*	55.3*	-0.0545	-0.25	0.5	0.4
CCOC(=O)N1CCN(C(=O)C(NC(=O)c2ccc(CC)cc2)C(C)C)CC1 (configuration not stated)	-7.2	-15.7	0.245	0.01	1.1	1.2
COc1ccc(C2N(C(=O)c3ccccc3)CCN2C(=O)c2ccccc2)cc1	49.7	68.6*	0.137	-1.08	0.5	0.3
C/C(=N\O)C(=O)OC1CC(C)CCC1C(C)C (configuration not stated)	96.4*	95.7*	-4.71*	-0.61	0	0

Assay outcomes from PubChem BioAssay.
